Several values for one entry are separate records, joined by “and”; a condition that tells them apart may be missing. Identical values can stand only once. About 2,100 (0.62%) of roughly 340,000 compounds were called active.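 Rule for the calls: active = first-screen hits whose inhibition reached a set limit at any dose in the follow-up dose series; inconclusive = inhibition above the set first-screen limit but never retested; inactive = the rest.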 Not all results are given here. Entries with a potency or affinity are not part of this list.
What follows are molecules tested against Rac GTPase-activating protein 1 (Homo sapiens) (UniProt Q9H0H5) (assay: MgcRacGAP GTPase-activating activity inhibitors, confirmation, biochemical, ADP Hunter fluorescence, primary and confirmatory (AID 624330;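 note: fluorescence reports GDP produced by GAP-driven GTP hydrolysis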)). Conditions: MgcRacGAP-stimulated Rac1 GTP hydrolysis, at 30 µM, hits give high values, GST-tagged Rac1 F28L mutant substrate.
Chain of Rac GTPase-activating protein 1 (Homo sapiens) (Q9H0H5 whole entry, looked up): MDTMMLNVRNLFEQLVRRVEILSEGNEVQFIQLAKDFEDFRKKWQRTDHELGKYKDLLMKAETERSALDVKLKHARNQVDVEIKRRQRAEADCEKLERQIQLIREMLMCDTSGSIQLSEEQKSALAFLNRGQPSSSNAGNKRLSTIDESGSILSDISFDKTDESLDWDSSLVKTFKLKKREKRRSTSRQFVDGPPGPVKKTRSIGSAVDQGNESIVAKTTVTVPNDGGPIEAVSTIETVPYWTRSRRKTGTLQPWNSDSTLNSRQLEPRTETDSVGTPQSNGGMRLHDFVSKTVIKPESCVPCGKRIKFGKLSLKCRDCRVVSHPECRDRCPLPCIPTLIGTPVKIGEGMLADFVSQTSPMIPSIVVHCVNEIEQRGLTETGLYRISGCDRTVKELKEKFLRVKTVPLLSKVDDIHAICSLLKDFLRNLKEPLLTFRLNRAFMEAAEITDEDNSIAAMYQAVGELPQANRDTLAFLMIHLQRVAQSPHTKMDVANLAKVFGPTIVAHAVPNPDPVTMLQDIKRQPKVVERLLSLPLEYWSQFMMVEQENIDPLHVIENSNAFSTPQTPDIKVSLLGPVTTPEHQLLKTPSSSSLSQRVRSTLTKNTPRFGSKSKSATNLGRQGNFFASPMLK

inhibition, inactive:
Cc1ccc(CNc2nc3ccccc3n2C)cc1 13.6%
CC(C)NC(=O)Nc1ccc2c(c1)C(=O)N([C@H](C)CO)C[C@H](C)[C@@H](CN(C)C(=O)Nc1ccc(C(F)(F)F)cc1)O2 12.5%
Cc1ccc(C(C)C)c(OCC#CCN2CCOCC2)c1 30.8%
CCCN(CCC)CCOc1cc(C)ccc1C(C)C 18.2%
O=C(c1cc2ccccc2oc1=O)N(Cc1ccccc1F)C1CCS(=O)(=O)C1 (stereo not given) 6.33%
OCCCNCc1ccc(Cl)cc1Cl -1.18%
COc1cc(NC(=O)n2ncc3cc(Cl)ccc32)cc(OC)c1 5.31%
COc1ccc(C)cc1NC(=O)n1ncc2cc(Cl)ccc21 8.15%
COc1ccc(S(=O)(=O)Nc2cccc(SC)c2)cc1C(=O)N1CCOCC1 9.83%
Cc1ccccc1C(=O)NC(=S)Nc1ccccc1N1CCCC1 13.5%
O=[N+]([O-])C1=C(Nc2cccc3ccccc23)CS(=O)(=O)C1 9.69%
CC(=O)Nc1ccc(Nc2ccc([N+](=O)[O-])cn2)cc1 16.8%
Cc1ccc(NC2=C([N+](=O)[O-])CS(=O)(=O)C2)cc1 7.24%
O=[N+]([O-])c1ccc(Nc2ccc(F)cc2)nc1 6.73%
O=C(CSc1ncccn1)Nc1ccc(Cl)c(S(=O)(=O)N2CCOCC2)c1 7.79%
CCOC(=O)N1CCN(CC(O)COc2c(OC)cccc2OC)CC1 (stereo not given) 9.23%
Cc1cc(C(=O)CCC(=O)Nc2ccc(C(N)=O)cc2)c(C)s1 15%
O=C(NC1CCCCC1)c1csnn1 -0.31%
C=CCOc1ccccc1CN1CCSCC1 14.2%
CCOC(=O)N1CCN(Cc2ccccc2F)CC1 17.8%
C=CCOc1ccccc1CN1CCCCCC1 13%
O=S1(=O)CCN(Cc2ccccc2C(F)(F)F)CC1 1.13%
Cc1ccccc1CN1CCN(Cc2ccccc2C(F)(F)F)CC1 25.3%
Fc1ccccc1CN1CCCCCCC1 10.2%
CS(=O)(=O)N1CCN(Cc2ccccc2C(F)(F)F)CC1 8.59%
Cc1ccc(S(=O)(=O)N2CCN(Cc3ccccc3C(F)(F)F)CC2)cc1 13%
O=C1CCCC2=C1C(c1cccc(O)c1)C1=C(N2)c2ccccc2C1=O (stereo not given) -0.19%
Cc1ccc(NC(=O)C2Cc3ccccc3C(=O)O2)cc1 (stereo not given) -7.83%
O=C(CN(C(=O)CCC(=O)Nc1ccccn1)C1CCCC1)NCc1ccccc1 4.99%
CCOc1ccccc1NC(=O)c1ccc2nc[nH]c2c1 4.69%
CCN(C(=O)COC(=O)c1ccc(=O)n(Cc2ccccc2)n1)C1CCCCC1 0.9%
O=S(=O)(NCC1CCCO1)c1ccc(Br)cc1 (stereo not given) 12.2%
CCOc1ccc(CCN2C(=S)N([C@@H](CC(C)C)CN3CCCC3CN3C(=S)NC[C@@H]3Cc3ccc(O)cc3)C[C@@H]2CC(C)C)cc1 (stereo not given in full) 13.7%
Cc1csc(NC(=O)C2CCCN2C(=O)Oc2ccccc2)n1 (stereo not given) 7.03%
COc1ccc(-n2nnnc2SCC(=O)c2ccc(O)c(O)c2)cc1 9.34%
O=C(O)c1ccc(CSc2nnnn2-c2ccc(F)cc2)cc1 2.94%
Cc1cc(SCC(=O)O)nc2ccccc12 5.6% and 2.66%
Cc1cc(C)nc(SCC(=O)c2ccc(C)c(C)c2)n1 -8.22%
Cc1cc(C)nc(SCC(=O)c2ccc(F)cc2)n1 3.61%
Cc1cc(SCC(=O)c2ccc3c(c2)OCO3)nc2ccccc12 6.55%
COCCN(CC(=O)NCc1ccc(OC)cc1)C(=O)CCC(=O)Nc1nccs1 9.76%
COc1ccc(/C=C/C(=O)Oc2cc(C)[nH]c(=O)c2[N+](=O)[O-])cc1OC -3.35%
O=C(/C=C/c1ccc2c(c1)OCO2)NCCS(=O)(=O)N1CCN(c2ccccc2)CC1 -2.85%
Cc1cc(C)n(-c2cc(C)c(C)cc2Br)n1 4.26%
COc1ccc(-c2csc(Nc3cc(C)ccn3)n2)cc1OC 13.4%
Cc1ccnc(Nc2nc(-c3ccc(F)cc3)cs2)c1 7.49%
Cc1ccnc(Nc2nc(-c3ccccc3)cs2)c1 12.8%
Cc1ccnc(Nc2nc(-c3ccc(Cl)cc3)cs2)c1 4.43%
C[C@]12c3[nH]c4cc(-c5ccco5)ccc4c3CCN1C(=O)[C@@H](CC(=O)NCc1cccc(C(F)(F)F)c1)C[C@@H]2C(=O)N1CCCCC1 10.5%
CC(C)NC(=O)c1ccc(N(Cc2ccccc2)S(C)(=O)=O)cc1 4.09%
O=S(=O)(NCC1(N2CCOCC2)CCCCC1)c1ccccc1Cl -7.11%
CN1CCN(CCCC(=O)c2ccc(C3CCCC3)cc2)CC1 6.04%
O=C(O)c1cc([N+](=O)[O-])c(N2CCCC2)c([N+](=O)[O-])c1 9.56%
CCc1ccc(N(CC(=O)NC(C)(C)C)C(=O)CNC(=O)c2cccs2)cc1 11.2%
CCOC(=O)c1c(NC(=O)CCl)sc(CN(C)C)c1-c1ccccc1 -14%
Cn1c(=O)c2c(ncn2Cc2cccc(Cl)c2)n(C)c1=O 9.29%
O=C(c1ccccc1F)N1CCN(CC2CC3C=CC2C3)CC1 (stereo not given) 27.7%
Cc1ccc(OCC(=O)N2CCN(S(C)(=O)=O)CC2)cc1 11.9%
Cc1ccc(S(=O)(=O)N2CCN(CC3CC4C=CC3C4)CC2)cc1 (stereo not given) 23.4%
O=C(CCC1CCCC1)N1CCN(C(=O)C2CC2)CC1 -4.27%
CCN1CCN(CC2CC3C=CC2C3)CC1 (stereo not given) 24.6%
Cc1ccc(OCC(=O)N2CCCCCCC2)cc1 9.5%
O=C(CCC1CCCC1)N1CCC(N2CCCCCC2)CC1 21.7%
C1=CC2CC1CC2CN1CCN(c2ccccc2)CC1 (stereo not given) 14.6%
COc1ccccc1CN1CC(C(=O)NCC2(O)CCCCC2)CCC1=O (stereo not given) -29.3%
ONC=Nc1cccc2nonc12 4.4%
Cc1ccccc1NC(=O)COC(=O)c1cccc(S(=O)(=O)N2CCCCC2)c1 0.63%
COc1ccc(CCN(C(=O)C(F)(F)F)C(C(=O)NC2CCCCC2)c2ccc(C)s2)cc1OC (stereo not given) 4.06%
Cc1ccc(S(=O)(=O)N2CCN(C(=O)N(C)C)CC2)cc1 2.84%
O=C(Nn1cnc2ccccc2c1=O)c1ccc(Cl)c([N+](=O)[O-])c1 9.36%
COn1c(-n2nc(C)cc2C)nc2ccccc2c1=O 3.26%
CS(=O)(=O)N1CCN(CC2CC3C=CC2C3)CC1 (stereo not given) 26.4%
O=C(COc1ccccc1)N1CCN(C(=O)COc2ccccc2)CC1 2.47%
CCS(=O)(=O)N1CCN(CC2CC3C=CC2C3)CC1 (stereo not given) 3.64%
O=C(COc1ccccc1)N1CCCC1 2.28%
S=C(Cc1ccccc1)NCCc1ccccc1 9.14%
Cc1noc(C)c1N=Nc1ccc(Br)cc1C(=O)O 4.04%
O=C(NCc1ccc(Cl)cc1)c1ccncc1 6.54%
O=C(COn1nnc2ccc(S(=O)(=O)N3CCOCC3)cc21)NCc1cccc(Cl)c1 13.7%
COc1cc(Cc2cc(OC)c(O)c(OC)c2)cc(OC)c1O 6.74%
COc1cc(C(=O)C(=O)c2cc(OC)c(O)c(OC)c2)cc(OC)c1O 7.13%
Cc1ccc(S(=O)(=O)N2CCOCC2)cc1C(=O)Nc1nc(-c2ccccn2)cs1 13.7%
CCOc1ccc(S(=O)(=O)N2CCN(CC)CC2)cc1NC(=O)c1ccccc1F 0.51%
CCOc1cc(NC(=O)c2ccccc2OC)c(OCC)cc1NC(=O)c1ccccc1 -3.11%
CCn1c(C)cc(/C=C2/SC(=O)N(CC(=O)N3CCCC3)C2=O)c1C 8.19%
Cn1cnc2c1c(=O)n(Cc1cccc(Br)c1)c(=O)n2C 0.32%
O=c1cc(-c2ccccc2)oc2cc(O)c(O)c(O)c12 -59.8%
COc1c2ccoc2cc2oc(C)cc(=O)c12 6.29%
COc1cc2c(cc1OC)CN(CC(=O)Nc1ccccc1C(=O)NC1CC1)CC2 -6.05%
CCOC(=O)c1sc(N2C(=O)C(O)=C(C(=O)c3ccco3)C2c2ccc(C)o2)nc1C (stereo not given) 12.2%
CN=C1S/C(=C\c2ccc(Cl)cc2)C(=O)N1C 3.04%
CN=C1S/C(=C\c2ccc(SC)cc2)C(=O)N1C 7.27%
O=C1COc2ccc(C(=O)COC(=O)Cc3ccc(Cl)cc3)cc2N1 9.6%
COc1ccccc1C1NC(c2ccccc2OC)C(C)C(=O)C1C (stereo not given) -2.35%
COc1ccc(C2NC(c3ccc(OC)c(OC)c3OC)C(C)C(=O)C2C)c(OC)c1OC (stereo not given) 1.64%
O=C(N/N=C/c1ccc(N2CCOCC2)c([N+](=O)[O-])c1)c1ccc(F)cc1 7.08%
O=C(O)c1ccccc1NS(=O)(=O)c1ccc(NN=Cc2ccc(F)cc2)c([N+](=O)[O-])c1 6.4%
CCOc1ccc(C=NNc2ccc(S(=O)(=O)Nc3ccccc3C(=O)O)cc2[N+](=O)[O-])cc1 15.4%
CC(=O)Nc1ccc(C=NNc2ccc(S(=O)(=O)Nc3ccccc3C(=O)O)cc2[N+](=O)[O-])cc1 15.7%
CCOc1ccc(C=NNc2ccc(S(=O)(=O)Nc3ccccc3C(=O)O)cc2[N+](=O)[O-])cc1OC 10%

Source: PubChem BioAssay AID624330 (Southern Research Specialized Biocontainment Screening …, 2012)
